In PMC7862700, “An all-to-all approach to the identification of sequence-specific readers for epigenetic DNA modifications on cytosine” one finds binding signal data, which are given here for one sequence.

What all share (assay): DAPPL (digital affinity profiling via proximity ligation, sequencing); 10 mM Tris-HCl pH 7.5, 50 mM NaCl, 1 mM DTT, 4% glycerol, room temperature, 30 min; GST-TFs on glutathione beads, 16-mer random dsDNA library, 0.1% formaldehyde crosslink after washing; high values mean tight binding
One assay deals with T1, FEV (Homo sapiens, UniProt Q99581 1-238).
T1 sequence: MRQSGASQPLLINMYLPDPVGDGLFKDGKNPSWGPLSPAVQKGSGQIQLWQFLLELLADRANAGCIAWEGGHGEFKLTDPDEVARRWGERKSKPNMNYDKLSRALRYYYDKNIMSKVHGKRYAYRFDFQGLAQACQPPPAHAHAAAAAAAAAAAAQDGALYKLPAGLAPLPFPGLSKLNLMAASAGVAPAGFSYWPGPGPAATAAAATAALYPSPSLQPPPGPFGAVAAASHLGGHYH
Particulars: protein: recombinant; tags: N-terminal GST; dsDNA, one strand shown. Summed up:
(§1)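 Yeast served to express human transcription factors as GST fusions, which were then captured on glutathione beads and labelled with DNA barcodes. Pooled with a tag-only sample, they were incubated with 200 nmole of a 16-mer random double-stranded DNA library for 30 min at room temperature in Tris/NaCl/DTT/glycerol buffer, washed, crosslinked with 0.1% formaldehyde, ligated by proximity, amplified by PCR and sequenced. Dividing each hexamer's read frequency for a factor by its frequency for the tag-only sample gives the binding signal.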

The target of a further assay is ETV5 (Homo sapiens, UniProt P41161 1-510). The settings on record: protein: recombinant; tags: N-terminal GST; dsDNA, one strand shown. Summed up: as §1
ETV5, sequence (P41161 whole entry): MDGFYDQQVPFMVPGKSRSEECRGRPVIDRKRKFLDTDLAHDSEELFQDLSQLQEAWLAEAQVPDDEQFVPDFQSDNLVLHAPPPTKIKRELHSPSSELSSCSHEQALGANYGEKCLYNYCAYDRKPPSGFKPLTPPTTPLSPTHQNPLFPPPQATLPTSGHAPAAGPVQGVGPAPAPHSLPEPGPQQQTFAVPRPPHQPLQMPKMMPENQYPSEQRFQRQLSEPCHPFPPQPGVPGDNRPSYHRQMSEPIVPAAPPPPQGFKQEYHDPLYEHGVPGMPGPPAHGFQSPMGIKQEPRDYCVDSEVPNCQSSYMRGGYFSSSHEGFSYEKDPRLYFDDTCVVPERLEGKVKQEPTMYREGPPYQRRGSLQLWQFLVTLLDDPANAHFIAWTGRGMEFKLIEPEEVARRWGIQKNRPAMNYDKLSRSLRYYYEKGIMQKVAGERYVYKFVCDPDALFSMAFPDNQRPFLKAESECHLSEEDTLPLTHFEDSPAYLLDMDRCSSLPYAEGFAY
A further assay deals with HSF1 (Homo sapiens, UniProt Q00613 1-529). Particulars: protein: recombinant; tags: N-terminal GST; chain copies: 3; dsDNA, one strand shown. An outline of the steps:
as §1

The target in another assay is T2, SPIC (Homo sapiens, UniProt Q8N5J4 1-248).
T2 sequence: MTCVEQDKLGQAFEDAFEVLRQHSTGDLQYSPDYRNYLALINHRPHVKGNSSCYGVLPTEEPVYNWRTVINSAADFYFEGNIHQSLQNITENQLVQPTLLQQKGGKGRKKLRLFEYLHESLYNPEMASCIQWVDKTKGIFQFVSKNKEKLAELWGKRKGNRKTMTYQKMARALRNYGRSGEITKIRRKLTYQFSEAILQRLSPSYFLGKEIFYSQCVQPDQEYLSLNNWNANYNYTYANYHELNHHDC
Particulars: protein: recombinant; tags: N-terminal GST; dsDNA, one strand shown. An outline of the steps:
as §1

In another assay the target is ELF4 (Homo sapiens, UniProt Q99607 1-663). The settings on record: protein: recombinant; tags: N-terminal GST; dsDNA, one strand shown. Summed up:
as §1

For another assay, the target named is T3, ELK4 (Homo sapiens, UniProt P28324-2 1-405).
T3 sequence: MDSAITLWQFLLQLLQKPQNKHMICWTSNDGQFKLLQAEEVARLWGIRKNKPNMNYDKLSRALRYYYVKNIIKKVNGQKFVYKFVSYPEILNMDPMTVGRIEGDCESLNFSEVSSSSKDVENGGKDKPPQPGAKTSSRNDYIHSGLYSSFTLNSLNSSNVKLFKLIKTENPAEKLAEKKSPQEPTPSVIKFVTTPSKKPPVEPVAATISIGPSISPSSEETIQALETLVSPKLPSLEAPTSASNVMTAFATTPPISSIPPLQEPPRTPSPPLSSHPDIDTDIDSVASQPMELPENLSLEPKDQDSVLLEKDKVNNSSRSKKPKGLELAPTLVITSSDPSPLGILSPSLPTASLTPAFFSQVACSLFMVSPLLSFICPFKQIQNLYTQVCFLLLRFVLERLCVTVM
Particulars: protein: recombinant; tags: N-terminal GST; dsDNA, one strand shown. An outline of the steps: as §1

A further assay addresses T4, ETV2 (Homo sapiens, UniProt O00321 1-342).
T4 sequence: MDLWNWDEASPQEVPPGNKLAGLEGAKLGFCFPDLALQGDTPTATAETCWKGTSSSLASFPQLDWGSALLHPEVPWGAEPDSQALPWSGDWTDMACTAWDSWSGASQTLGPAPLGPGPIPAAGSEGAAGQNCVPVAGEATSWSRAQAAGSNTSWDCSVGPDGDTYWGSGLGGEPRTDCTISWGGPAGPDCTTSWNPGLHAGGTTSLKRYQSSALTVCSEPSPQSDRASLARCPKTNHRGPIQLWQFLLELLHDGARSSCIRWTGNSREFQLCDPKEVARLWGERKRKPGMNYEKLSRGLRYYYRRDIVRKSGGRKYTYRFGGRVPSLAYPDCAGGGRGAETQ
The settings on record: protein: recombinant; tags: N-terminal GST; dsDNA, one strand shown. Summed up: as §1

In a further assay the target is T5, ELF3 (Homo sapiens, UniProt P78545 1-371).
T5 sequence: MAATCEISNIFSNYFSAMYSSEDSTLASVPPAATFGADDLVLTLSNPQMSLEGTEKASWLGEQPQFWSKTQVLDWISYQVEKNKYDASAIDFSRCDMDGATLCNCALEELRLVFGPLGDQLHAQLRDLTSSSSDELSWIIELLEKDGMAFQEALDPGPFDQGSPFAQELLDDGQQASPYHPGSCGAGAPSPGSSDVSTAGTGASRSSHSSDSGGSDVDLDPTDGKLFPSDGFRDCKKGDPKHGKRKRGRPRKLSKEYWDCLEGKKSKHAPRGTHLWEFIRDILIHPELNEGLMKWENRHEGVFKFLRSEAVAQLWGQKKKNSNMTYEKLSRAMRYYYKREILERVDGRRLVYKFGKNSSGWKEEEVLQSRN
Particulars: protein: recombinant; tags: N-terminal GST; dsDNA, one strand shown. An outline of the steps:
as §1

For the next assay, the target named is CRX (Homo sapiens, UniProt O43186 1-299). The settings on record: protein: recombinant; tags: N-terminal GST; dsDNA, one strand shown. Summed up:
as §1

The next assay deals with ETV1 (Homo sapiens, UniProt P50549 1-477). The settings on record: protein: recombinant; tags: N-terminal GST; dsDNA, one strand shown. Summed up:
as §1

A further assay addresses T6, ERF (Homo sapiens, UniProt P50548 1-548).
T6 sequence: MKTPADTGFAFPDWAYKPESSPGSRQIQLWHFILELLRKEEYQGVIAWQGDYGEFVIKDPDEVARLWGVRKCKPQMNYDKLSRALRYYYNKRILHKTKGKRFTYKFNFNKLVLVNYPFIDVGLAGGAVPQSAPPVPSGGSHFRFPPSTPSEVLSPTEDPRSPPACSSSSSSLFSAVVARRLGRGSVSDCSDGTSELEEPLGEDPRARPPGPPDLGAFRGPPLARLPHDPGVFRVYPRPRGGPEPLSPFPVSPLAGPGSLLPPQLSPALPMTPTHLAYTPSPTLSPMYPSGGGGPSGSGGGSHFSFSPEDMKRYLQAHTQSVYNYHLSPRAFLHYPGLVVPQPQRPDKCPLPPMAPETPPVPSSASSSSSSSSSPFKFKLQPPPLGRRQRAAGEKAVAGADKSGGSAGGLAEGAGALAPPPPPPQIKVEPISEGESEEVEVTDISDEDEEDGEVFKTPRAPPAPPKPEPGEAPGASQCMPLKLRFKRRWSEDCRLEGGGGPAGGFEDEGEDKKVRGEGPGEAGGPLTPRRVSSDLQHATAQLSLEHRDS
Particulars: protein: recombinant; tags: N-terminal GST; dsDNA, one strand shown. Summed up: as §1

The target in another assay is T7, ETV3L (Homo sapiens, UniProt Q6ZN32 1-361).
T7 sequence: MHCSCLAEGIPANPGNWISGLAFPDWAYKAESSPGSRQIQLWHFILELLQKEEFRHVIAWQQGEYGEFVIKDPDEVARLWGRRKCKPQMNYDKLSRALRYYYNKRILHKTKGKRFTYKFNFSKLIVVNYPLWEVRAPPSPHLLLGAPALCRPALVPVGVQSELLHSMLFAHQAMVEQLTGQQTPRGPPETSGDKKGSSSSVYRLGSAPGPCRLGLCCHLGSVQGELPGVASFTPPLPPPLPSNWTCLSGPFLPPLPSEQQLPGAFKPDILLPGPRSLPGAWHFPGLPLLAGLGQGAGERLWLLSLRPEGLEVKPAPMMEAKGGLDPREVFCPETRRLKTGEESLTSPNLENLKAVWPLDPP
The settings on record: protein: recombinant; tags: N-terminal GST; dsDNA, one strand shown. An outline of the steps: as §1

For another assay, the target named is T8, ETS2 (Homo sapiens, UniProt P15036 1-469).
T8 sequence: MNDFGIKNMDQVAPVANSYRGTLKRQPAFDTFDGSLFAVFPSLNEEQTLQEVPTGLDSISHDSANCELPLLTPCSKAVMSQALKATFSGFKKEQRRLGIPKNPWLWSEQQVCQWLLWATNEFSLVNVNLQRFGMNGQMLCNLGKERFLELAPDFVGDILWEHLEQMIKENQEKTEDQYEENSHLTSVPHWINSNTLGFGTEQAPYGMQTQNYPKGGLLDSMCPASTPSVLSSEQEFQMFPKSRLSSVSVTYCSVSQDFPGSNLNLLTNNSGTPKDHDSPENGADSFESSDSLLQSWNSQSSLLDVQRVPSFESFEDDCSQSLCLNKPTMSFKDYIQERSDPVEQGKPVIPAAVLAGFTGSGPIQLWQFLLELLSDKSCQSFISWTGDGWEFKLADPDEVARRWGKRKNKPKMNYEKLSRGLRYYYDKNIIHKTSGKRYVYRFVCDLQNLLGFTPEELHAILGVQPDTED
Particulars: protein: recombinant; tags: N-terminal GST; dsDNA, one strand shown. Summed up: as §1

Another assay deals with T9, SPDEF (Homo sapiens, UniProt O95238 1-335).
T9 sequence: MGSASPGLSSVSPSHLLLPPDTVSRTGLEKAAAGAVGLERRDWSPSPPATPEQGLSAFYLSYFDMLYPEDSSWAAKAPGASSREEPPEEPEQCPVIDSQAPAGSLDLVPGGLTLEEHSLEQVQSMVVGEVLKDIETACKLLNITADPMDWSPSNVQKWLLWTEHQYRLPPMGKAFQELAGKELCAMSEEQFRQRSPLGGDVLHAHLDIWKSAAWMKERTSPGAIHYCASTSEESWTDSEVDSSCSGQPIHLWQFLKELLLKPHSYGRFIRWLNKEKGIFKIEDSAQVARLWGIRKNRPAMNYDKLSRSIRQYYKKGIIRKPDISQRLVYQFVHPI
The settings on record: protein: recombinant; tags: N-terminal GST; dsDNA, one strand shown. Summed up:
as §1

A further assay has as its target T10, ETV7 (Homo sapiens, UniProt Q9Y603 1-341).
T10 sequence: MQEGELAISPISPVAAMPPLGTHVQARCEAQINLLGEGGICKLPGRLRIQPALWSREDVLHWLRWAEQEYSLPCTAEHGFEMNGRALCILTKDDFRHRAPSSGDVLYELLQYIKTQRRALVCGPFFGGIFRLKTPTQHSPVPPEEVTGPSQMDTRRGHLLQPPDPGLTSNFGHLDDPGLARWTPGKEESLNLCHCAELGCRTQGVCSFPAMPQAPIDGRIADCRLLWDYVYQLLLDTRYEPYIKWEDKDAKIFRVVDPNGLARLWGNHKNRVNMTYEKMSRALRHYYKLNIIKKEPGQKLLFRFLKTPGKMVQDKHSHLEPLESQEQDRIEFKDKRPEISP
The settings on record: protein: recombinant; tags: N-terminal GST; dsDNA, one strand shown. Summed up:
as §1

The next assay concerns the target T11, ELF5 (Homo sapiens, UniProt Q9UKW6-2 1-255).
T11 sequence: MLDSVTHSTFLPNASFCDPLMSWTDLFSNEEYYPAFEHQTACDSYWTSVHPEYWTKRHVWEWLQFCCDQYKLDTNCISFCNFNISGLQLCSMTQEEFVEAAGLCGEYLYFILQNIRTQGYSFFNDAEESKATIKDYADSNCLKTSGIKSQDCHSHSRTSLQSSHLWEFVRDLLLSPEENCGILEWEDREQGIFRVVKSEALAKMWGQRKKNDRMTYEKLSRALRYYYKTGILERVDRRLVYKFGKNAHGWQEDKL
The settings on record: protein: recombinant; tags: N-terminal GST; dsDNA, one strand shown. Summed up: as §1

The target in the next assay is T12, ETV3 (Homo sapiens, UniProt P41162-2 1-143).
T12 sequence: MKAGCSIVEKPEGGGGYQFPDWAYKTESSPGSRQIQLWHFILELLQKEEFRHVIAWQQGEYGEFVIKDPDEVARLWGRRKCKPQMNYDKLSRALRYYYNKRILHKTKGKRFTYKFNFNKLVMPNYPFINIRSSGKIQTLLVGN
Particulars: protein: recombinant; tags: N-terminal GST; dsDNA, one strand shown. Summed up: as §1

The target in the next assay is ETV6 (Homo sapiens, UniProt P41212 1-452). Particulars: protein: recombinant; tags: N-terminal GST; dsDNA, one strand shown. An outline of the steps: as §1
ETV6, sequence (P41212 whole entry): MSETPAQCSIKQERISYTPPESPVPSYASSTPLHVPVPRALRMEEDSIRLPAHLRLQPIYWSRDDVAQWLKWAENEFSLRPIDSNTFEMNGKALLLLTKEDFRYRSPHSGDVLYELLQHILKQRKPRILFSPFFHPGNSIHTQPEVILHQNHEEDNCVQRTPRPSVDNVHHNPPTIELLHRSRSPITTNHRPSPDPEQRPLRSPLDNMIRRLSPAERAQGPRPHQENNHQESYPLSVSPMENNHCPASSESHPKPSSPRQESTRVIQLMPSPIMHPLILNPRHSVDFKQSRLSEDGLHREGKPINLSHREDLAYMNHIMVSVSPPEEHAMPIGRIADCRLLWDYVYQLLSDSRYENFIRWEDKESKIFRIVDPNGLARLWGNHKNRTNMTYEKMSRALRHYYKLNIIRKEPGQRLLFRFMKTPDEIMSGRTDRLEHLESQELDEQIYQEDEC

CRX, sequence (O43186 whole entry): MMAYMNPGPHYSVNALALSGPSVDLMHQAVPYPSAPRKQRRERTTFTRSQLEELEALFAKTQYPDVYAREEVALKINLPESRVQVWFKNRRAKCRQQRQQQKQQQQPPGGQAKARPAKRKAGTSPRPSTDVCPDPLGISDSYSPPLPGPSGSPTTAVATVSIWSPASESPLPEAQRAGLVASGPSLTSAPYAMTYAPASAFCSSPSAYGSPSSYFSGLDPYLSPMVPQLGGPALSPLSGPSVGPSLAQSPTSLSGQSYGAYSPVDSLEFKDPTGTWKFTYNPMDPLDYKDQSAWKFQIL
HSF1, sequence (Q00613 whole entry): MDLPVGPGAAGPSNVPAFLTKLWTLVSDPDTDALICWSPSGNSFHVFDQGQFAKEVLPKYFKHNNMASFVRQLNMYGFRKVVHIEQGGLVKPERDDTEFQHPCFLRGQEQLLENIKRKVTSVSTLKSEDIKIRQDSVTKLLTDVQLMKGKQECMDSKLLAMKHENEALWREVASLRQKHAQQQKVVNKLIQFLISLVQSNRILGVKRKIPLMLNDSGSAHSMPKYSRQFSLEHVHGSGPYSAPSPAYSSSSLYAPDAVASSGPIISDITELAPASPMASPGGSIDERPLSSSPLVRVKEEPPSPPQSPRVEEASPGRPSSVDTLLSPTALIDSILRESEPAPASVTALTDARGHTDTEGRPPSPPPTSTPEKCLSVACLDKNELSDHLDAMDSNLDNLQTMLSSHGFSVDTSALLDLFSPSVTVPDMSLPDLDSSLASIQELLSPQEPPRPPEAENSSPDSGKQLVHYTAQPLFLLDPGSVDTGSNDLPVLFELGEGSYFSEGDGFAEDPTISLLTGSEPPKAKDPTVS
ELF4, sequence (Q99607 whole entry): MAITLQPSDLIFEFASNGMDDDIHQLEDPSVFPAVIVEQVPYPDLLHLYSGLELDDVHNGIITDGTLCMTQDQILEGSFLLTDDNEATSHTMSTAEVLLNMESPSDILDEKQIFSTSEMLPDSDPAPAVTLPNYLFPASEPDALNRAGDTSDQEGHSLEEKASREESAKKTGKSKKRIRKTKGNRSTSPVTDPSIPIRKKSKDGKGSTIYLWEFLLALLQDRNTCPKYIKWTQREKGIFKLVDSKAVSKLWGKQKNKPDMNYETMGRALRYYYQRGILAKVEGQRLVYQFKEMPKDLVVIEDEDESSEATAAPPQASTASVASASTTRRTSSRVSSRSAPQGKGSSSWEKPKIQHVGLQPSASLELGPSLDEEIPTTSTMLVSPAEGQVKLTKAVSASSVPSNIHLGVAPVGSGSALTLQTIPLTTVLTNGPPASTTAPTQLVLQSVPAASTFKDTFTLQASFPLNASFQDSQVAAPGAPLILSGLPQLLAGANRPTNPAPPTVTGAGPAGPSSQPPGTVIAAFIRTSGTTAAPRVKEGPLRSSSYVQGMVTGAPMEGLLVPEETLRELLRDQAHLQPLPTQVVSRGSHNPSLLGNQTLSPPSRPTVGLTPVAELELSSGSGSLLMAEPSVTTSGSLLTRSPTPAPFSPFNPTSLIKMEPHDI
ETV1, sequence (P50549 whole entry): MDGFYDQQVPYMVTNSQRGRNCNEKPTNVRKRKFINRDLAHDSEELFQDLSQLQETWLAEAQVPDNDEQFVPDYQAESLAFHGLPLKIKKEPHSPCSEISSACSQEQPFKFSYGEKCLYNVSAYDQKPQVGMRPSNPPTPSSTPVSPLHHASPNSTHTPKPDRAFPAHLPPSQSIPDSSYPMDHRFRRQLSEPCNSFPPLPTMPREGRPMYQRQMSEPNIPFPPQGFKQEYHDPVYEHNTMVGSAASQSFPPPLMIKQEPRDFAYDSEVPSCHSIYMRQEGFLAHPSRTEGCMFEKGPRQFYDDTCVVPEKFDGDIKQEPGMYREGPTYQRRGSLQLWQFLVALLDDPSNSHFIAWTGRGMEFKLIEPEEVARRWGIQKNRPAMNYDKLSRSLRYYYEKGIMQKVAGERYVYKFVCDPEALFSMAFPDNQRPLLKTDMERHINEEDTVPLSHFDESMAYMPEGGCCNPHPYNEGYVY

For the sequence TCCCCC, the binding signal in the assay with FEV is 1.44 fold enrichment (6-mer frequency, TF over GST control); with ETV5, 1.48 fold enrichment (6-mer frequency, TF over GST control); in the assay with HSF1, 1.41 fold enrichment (6-mer frequency, TF over GST control); in the assay with SPIC, 1.44 fold enrichment (6-mer frequency, TF over GST control); with ELF4 it was 1.53 fold enrichment (6-mer frequency, TF over GST control); with ELK4, 1.57 fold enrichment (6-mer frequency, TF over GST control). Moreover, the binding signal with ETV2 was 1.53 fold enrichment (6-mer frequency, TF over GST control); with ELF3, 1.42 fold enrichment (6-mer frequency, TF over GST control); with CRX it was 1.45 fold enrichment (6-mer frequency, TF over GST control); in the assay with ETV1, 1.46 fold enrichment (6-mer frequency, TF over GST control); in the assay with ERF, 1.45 fold enrichment (6-mer frequency, TF over GST control); with ETV3L it was 1.43 fold enrichment (6-mer frequency, TF over GST control). Further, the binding signal in the assay with ETS2 is 1.42 fold enrichment (6-mer frequency, TF over GST control); in the assay with SPDEF, 1.35 fold enrichment (6-mer frequency, TF over GST control); in the assay with ETV7, 1.52 fold enrichment (6-mer frequency, TF over GST control); with ELF5, 1.7 fold enrichment (6-mer frequency, TF over GST control); in the assay with ETV3, 1.51 fold enrichment (6-mer frequency, TF over GST control); in the assay with ETV6, 1.56 fold enrichment (6-mer frequency, TF over GST control).
